Data published in publication PMC11062922 (Nature Chemical Biology, 2023).
Like-named read-outs stand apart in the source and are kept apart here.

Key:
STK4 = conditions: read-out: apparent Kd, n = 1
SYK = conditions: read-out: apparent Kd; compound concentrations:100 nM and 1000 nM (sheet 'Lestaurtinib' of Supplementary Table 1),run:Lestaurtinib_02339_R1,Plate:MR001; n = 1

In the case of Lestaurtinib, the potency estimated from few doses (STK4; compound concentrations:100 nM and 1000 nM (sheet 'Lestaurtinib' of Supplementary Table 1),run:Lestaurtinib_02482_R1,Plate:MR011) is reported as 34.5 nM, the potency estimated from few doses (STK4; compound concentrations:100 nM and 1000 nM (sheet 'Lestaurtinib' of Supplementary Table 1),run:Lestaurtinib_02482_R2,Plate:MR011) is reported as 42.5 nM and the potency estimated from few doses (STK4; compound concentrations:100 nM and 1000 nM (sheet 'Lestaurtinib' of Supplementary Table 1),run:Lestaurtinib_02482_R3,Plate:MR011) is reported as 38.1 nM. For the same substance, the potency estimated from few doses (STK4; compound concentrations:100 nM and 1000 nM (sheet 'Lestaurtinib' of Supplementary Table 1),run:Lestaurtinib_02487_R1,Plate:MR012) was 33 nM, the potency estimated from few doses (STK4; compound concentrations:100 nM and 1000 nM (sheet 'Lestaurtinib' of Supplementary Table 1),run:Lestaurtinib_02487_R3,Plate:MR012) was 48 nM and the potency estimated from few doses (STK4; compound concentrations:100 nM and 1000 nM (sheet 'Lestaurtinib' of Supplementary Table 1),run:Lestaurtinib_02496_R1,Plate:MR013) was 39.4 nM. For the same substance, the potency estimated from few doses (STK4; compound concentrations:100 nM and 1000 nM (sheet 'Lestaurtinib' of Supplementary Table 1),run:Lestaurtinib_02496_R3,Plate:MR013) was 36.6 nM, the potency estimated from few doses (STK4; compound concentrations:100 nM and 1000 nM (sheet 'Lestaurtinib' of Supplementary Table 1),run:Lestaurtinib_02566_R2,Plate:MR014) was 53.6 nM and the potency estimated from few doses (STK4; compound concentrations:100 nM and 1000 nM (sheet 'Lestaurtinib' of Supplementary Table 1),run:Lestaurtinib_02566_R3,Plate:MR014) was 36.8 nM. It also gave a potency estimated from few doses (STK4; compound concentrations:100 nM and 1000 nM (sheet 'Lestaurtinib' of Supplementary Table 1),run:Lestaurtinib_02572_R2,Plate:MR015) of 38.4 nM, a potency estimated from few doses (STK4; compound concentrations:100 nM and 1000 nM (sheet 'Lestaurtinib' of Supplementary Table 1),run:Lestaurtinib_02572_R3,Plate:MR015) of 51.5 nM and a potency estimated from few doses (STK4; compound concentrations:100 nM and 1000 nM (sheet 'Lestaurtinib' of Supplementary Table 1),run:Lestaurtinib_02577_R3,Plate:MR016) of 26.1 nM. It also gave a potency estimated from few doses (STK4; compound concentrations:100 nM and 1000 nM (sheet 'Lestaurtinib' of Supplementary Table 1),run:Lestaurtinib_02584_R1,Plate:MR017) of 32.3 nM, a potency estimated from few doses (STK4; compound concentrations:100 nM and 1000 nM (sheet 'Lestaurtinib' of Supplementary Table 1),run:Lestaurtinib_02584_R2,Plate:MR017) of 37.7 nM and a potency estimated from few doses (STK4; compound concentrations:100 nM and 1000 nM (sheet 'Lestaurtinib' of Supplementary Table 1),run:Lestaurtinib_02584_R3,Plate:MR017) of 39.7 nM. For the same substance, the potency estimated from few doses (STK4; compound concentrations:100 nM and 1000 nM (sheet 'Lestaurtinib' of Supplementary Table 1),run:Lestaurtinib_02601_R1,Plate:MR018) was 47.3 nM, the potency estimated from few doses (STK4; compound concentrations:100 nM and 1000 nM (sheet 'Lestaurtinib' of Supplementary Table 1),run:Lestaurtinib_02601_R2,Plate:MR018) was 41.1 nM and the potency estimated from few doses (STK4; compound concentrations:100 nM and 1000 nM (sheet 'Lestaurtinib' of Supplementary Table 1),run:Lestaurtinib_02601_R3,Plate:MR018) was 51.2 nM. The potency estimated from few doses (STK4; compound concentrations:100 nM and 1000 nM (sheet 'Lestaurtinib' of Supplementary Table 1),run:Lestaurtinib_02606_R1,Plate:MR019) was 38.6 nM, the potency estimated from few doses (STK4; compound concentrations:100 nM and 1000 nM (sheet 'Lestaurtinib' of Supplementary Table 1),run:Lestaurtinib_02606_R2,Plate:MR019) was 55.6 nM and the potency estimated from few doses (STK4; compound concentrations:100 nM and 1000 nM (sheet 'Lestaurtinib' of Supplementary Table 1),run:Lestaurtinib_02624_R1,Plate:MR020) was 48.3 nM. It also gave a potency estimated from few doses (STK4; compound concentrations:100 nM and 1000 nM (sheet 'Lestaurtinib' of Supplementary Table 1),run:Lestaurtinib_02724_R1,Plate:MR021) of 52.4 nM, a potency estimated from few doses (STK4; compound concentrations:100 nM and 1000 nM (sheet 'Lestaurtinib' of Supplementary Table 1),run:Lestaurtinib_02724_R2,Plate:MR021) of 41.4 nM and a potency estimated from few doses (STK4; compound concentrations:100 nM and 1000 nM (sheet 'Lestaurtinib' of Supplementary Table 1),run:Lestaurtinib_02724_R3,Plate:MR021) of 39.8 nM. For the same substance, the potency estimated from few doses (STK4; compound concentrations:100 nM and 1000 nM (sheet 'Lestaurtinib' of Supplementary Table 1),run:Lestaurtinib_02741_R2,Plate:MR023) was 36.2 nM, the potency estimated from few doses (STK4; compound concentrations:100 nM and 1000 nM (sheet 'Lestaurtinib' of Supplementary Table 1),run:Lestaurtinib_02748_R2,Plate:MR024) was 31.7 nM and the potency estimated from few doses (STK4; compound concentrations:100 nM and 1000 nM (sheet 'Lestaurtinib' of Supplementary Table 1),run:Lestaurtinib_02748_R3,Plate:MR024) was 40.9 nM. It also gave a potency estimated from few doses (STK4; compound concentrations:100 nM and 1000 nM (sheet 'Lestaurtinib' of Supplementary Table 1),run:Lestaurtinib_02752_R1,Plate:MR025) of 51.5 nM, a potency estimated from few doses (STK4; compound concentrations:100 nM and 1000 nM (sheet 'Lestaurtinib' of Supplementary Table 1),run:Lestaurtinib_02752_R2,Plate:MR025) of 36.2 nM and a potency estimated from few doses (STK4; compound concentrations:100 nM and 1000 nM (sheet 'Lestaurtinib' of Supplementary Table 1),run:Lestaurtinib_02752_R3,Plate:MR025) of 35.9 nM. For the same substance, the potency estimated from few doses (STK4; compound concentrations:100 nM and 1000 nM (sheet 'Lestaurtinib' of Supplementary Table 1),run:Lestaurtinib_02766_R2,Plate:MR027) was 45.4 nM, the potency estimated from few doses (STK4; compound concentrations:100 nM and 1000 nM (sheet 'Lestaurtinib' of Supplementary Table 1),run:Lestaurtinib_02768_R1,Plate:MR028) was 43.2 nM and the potency estimated from few doses (STK4; compound concentrations:100 nM and 1000 nM (sheet 'Lestaurtinib' of Supplementary Table 1),run:Lestaurtinib_02795_R2,Plate:MR022) was 29.7 nM. For the same substance, the potency estimated from few doses (STK4; compound concentrations:100 nM and 1000 nM (sheet 'Lestaurtinib' of Supplementary Table 1),run:Lestaurtinib_02802_R1,Plate:MR029) was 34.7 nM, the potency estimated from few doses (STK4; compound concentrations:100 nM and 1000 nM (sheet 'Lestaurtinib' of Supplementary Table 1),run:Lestaurtinib_02896_R1,Plate:MR030) was 35.8 nM and the potency estimated from few doses (STK4; compound concentrations:100 nM and 1000 nM (sheet 'Lestaurtinib' of Supplementary Table 1),run:Lestaurtinib_03172_R1,Plate:MR031) was 30.6 nM. The potency estimated from few doses (STK4; compound concentrations:100 nM and 1000 nM (sheet 'Lestaurtinib' of Supplementary Table 1),run:Lestaurtinib_03172_R2,Plate:MR031) was 38.8 nM, the potency estimated from few doses (STK4; compound concentrations:100 nM and 1000 nM (sheet 'Lestaurtinib' of Supplementary Table 1),run:Lestaurtinib_03172_R3,Plate:MR031) was 35.2 nM and the potency estimated from few doses (STK4; compound concentrations:100 nM and 1000 nM (sheet 'Lestaurtinib' of Supplementary Table 1),run:Lestaurtinib_03252_R2,Plate:MR032) was 45.6 nM. The potency estimated from few doses (STK4; compound concentrations:100 nM and 1000 nM (sheet 'Lestaurtinib' of Supplementary Table 1),run:Lestaurtinib_03260_R1,Plate:MR033) was 38.2 nM, the potency estimated from few doses (STK4; compound concentrations:100 nM and 1000 nM (sheet 'Lestaurtinib' of Supplementary Table 1),run:Lestaurtinib_03260_R2,Plate:MR033) was 47.5 nM and the potency estimated from few doses (SYK) was 511 nM.
